Records with an inconclusive call do not appear. Where a call stands in place of a potency, no number is given. Activity calls are given as the source filed them. Calls follow the shape of the dose curve; as a rule, active = well fitted inhibition curve with a large enough effect; inconclusive = small, poorly fitted or top-dose-only effect; inactive = flat fitted curve, though single readings scatter.
Potency is read from the fitted curve at half-maximal effect.

A short description of this experiment: qHTS to identify inhibitors of the type 1 interferon - major histocompatibility complex class I in skeletal muscle: primary screen against the NCATS LOPAC collection (AID 1347405).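 Also: lytic HiBiT luminescence reporting HLA-B protein level.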 The following applies: iHSKM muscle cells, IFN-b-induced MHC-I HiBiT luminescence, 24 h; series mostly up to 45.9 µM. The gist of the method:
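After 24 h at 37 C with compounds (7-point, 1:4.3 dilutions, 46 uM top final) plus 4 ng/ml IFN-beta, luminescence from lytic HiBiT detection was measured. HLA-B*08:01 in C25cl48 myoblasts carried an endogenous C-terminal HiBiT tag; medium lacked dexamethasone.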
On the technique in general: Quantitative high-throughput screening tests each substance at several concentrations.
On to `CC(CCc1ccccc1)NC(C)C(O)c1ccc(O)cc1` (stereo not drawn), for which the Potency entry is “inactive”. Regarding `CN1C[C@H](CNC(=O)OCc2ccccc2)C[C@@H]2c3cccc4c3c(cn4C)C[C@H]21`, the Potency result was “inactive”.

For the compound `NCC(CC(=O)O)c1ccc(Cl)cc1` (stereo not drawn), the Potency result is “inactive”. On to `CCCN1CCC[C@@H]2Cc3[nH]ncc3C[C@H]21`, for which the Potency result was “inactive”.

Consider `CCC1(C2=NCCN2)Cc2ccccc2O1` (stereo not drawn), for which the Potency result is “inactive”. As for `Cc1ccc(S(=O)(=O)N[C@@H](CCCCN)C(=O)CCl)cc1`, the Potency result is “inactive”. Regarding `CC(O)(CS(=O)(=O)c1ccc(F)cc1)C(=O)Nc1ccc(C#N)c(C(F)(F)F)c1` (stereo not drawn), the Potency result is “inactive”. Regarding `CCCN1CCC[C@@H]2Cc3nc(N)ncc3C[C@H]21`, the Potency result was “inactive”. Regarding `c1ccc(C2CC2)c(OCC2=NCCN2)c1`, the Potency entry was “inactive”. Regarding `CC(C)=CCOc1c2occc2cc2ccc(=O)oc12`, the Potency entry was “inactive”. Turning to `Cc1ncc(CNC(=O)N(CCCl)N=O)c(N)n1`, the Potency entry is “inactive”.

Take `NCC1(CC(=O)O)CCCCC1`: the Potency result is “inactive”. On to `N#CC(C#N)=Cc1ccc(O)c(O)c1`, for which the Potency entry was “inactive”.

As to `NN=C(N)N`, the Potency result is “inactive”. For `CC[C@@H](CO)NC(=O)[C@@H]1C=C2c3cccc4[nH]cc(c34)C[C@H]2N(C)C1`, the Potency entry was “inactive”. Consider `COc1ccccc1N1CCNCC1`, for which the Potency result is “inactive”. Regarding `Cc1cccc(C)c1NC(=O)CN1CCCC1=O`, the Potency result is “inactive”. As to `C[C@@H]1O[C@@H](O[C@H]2C[C@@H](O)[C@]3(CO)[C@H]4[C@H](O)C[C@]5(C)[C@@H](C6=CC(=O)OC6)CC[C@]5(O)[C@@H]4CC[C@]3(O)C2)[C@H](O)[C@H](O)[C@H]1O`, the Potency was 44.7 nM (active). Turning to `Nc1ccncc1`, the Potency result was “inactive”. On to `Cc1cccc(C)c1NC1=NCCCS1`, for which the Potency result is “inactive”.

Turning to `CNCC(O)c1ccc(O)cc1` (stereo not drawn), the Potency result is “inactive”. For `Cn1c(CCCC(=O)O)nc2cc(N(CCCl)CCCl)ccc21`, the Potency entry was “inactive”. Consider `CC(=O)[C@H]1CC[C@H]2[C@@H]3CC[C@H]4C[C@](C)(O)CC[C@]4(C)[C@H]3CC[C@]12C`, for which the Potency entry is “inactive”. On to `CC[C@@H](CO)NC(=O)[C@@H]1C=C2c3cccc4c3c(cn4C)C[C@H]2N(C)C1`, for which the Potency result is “inactive”. With `CC(=O)[C@H]1CC[C@H]2[C@@H]3CC[C@H]4C[C@H](O)CC[C@]4(C)[C@H]3C(=O)C[C@]12C`, the Potency result was “inactive”.

Turning to `COc1ccc(C(CN(C)C)C2(O)CCCCC2)cc1` (stereo not drawn), the Potency entry is “inactive”. To `O=C1NCN(c2ccccc2)C12CCN(CC1COc3ccccc3O1)CC2` (stereo not drawn) belongs “inactive”; to `NCC(O)c1ccc(O)cc1` (stereo not drawn), “inactive”.

These data come from PubChem BioAssay (NCATS).
